From the supplement of paper PMC9135407 come the findings set out here.

This assay relates to primary human hepatic stellate cells (donor 1). Description: scaled lipid accumulation score (0 = DMSO-like, 1 = nortriptyline-like); higher = stronger HSC inactivation (lipid re-accumulation), active = hit call of the paper. The following applies: 48 h. On the procedure: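 Primary lipid accumulation screen in primary human hepatic stellate cell myofibroblasts (donor 1, passage 8) in 384-well plates. 100 nL of library compound was pin-transferred into 30 µL medium in duplicate, and cells were treated for 48 h. The 'Scaled' score combines distance from plate baseline, toxicity and reproducibility penalties, and is normalised to nortriptyline (positive) and DMSO (negative) controls on each plate. A hit is defined as scaled >0.85 or among the top 3 wells per plate.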

The mark [1] stands for this setting: library stock concentration: 3.33 mM.
The mark [2] stands for this setting: library stock concentration: 10 mM.
[3] abbreviates: library stock concentration: 1 mM.
Setting [4] is: library stock concentration: 80 uM.
Where [5] appears, read: library stock concentration: 400 uM.
[6] abbreviates: library stock concentration: 2 mM.

Values joined by “and” are separate entries in the source; they are usually repeats but may differ in a detail not shown here. Equal values may be shown once. Among all 5,800 compounds or so, about 620 (11%) showed activity. Many of the other results were omitted from the sample, so actives are more common in it than they were. Values without a mark were called inactive.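 The calls were made as follows: active = score above a cut-off or among the top three wells of a plate; in these data no inactive exceeds 0.85.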 A value given as a limit tells only on which side of the number the result lay.

As for `COc1ccc(-c2oc3c(CC=C(C)C)c(O[C@@H]4O[C@H](CO)[C@@H](O)[C@H](O)[C@H]4O)cc(O)c3c(=O)c2O[C@@H]2O[C@@H](C)[C@H](O)[C@@H](O)[C@H]2O)cc1` [Icariin], the “scaled lipid accumulation score” value by setting is: under setting [1], 0.048; under setting [2], not above 0.
For `COc1ccc(-c2oc3c(CC=C(C)C)c(O[C@@H]4O[C@H](CO)[C@@H](O)[C@H](O)[C@H]4O)cc(O)c3c(=O)c2O[C@@H]2O[C@@H](C)[C@H](O)[C@@H](O)[C@H]2O)cc1`, the “scaled lipid accumulation score” value under setting [2] was not above 0.
Take `CCCCC[C@H](O)/C=C/[C@H]1[C@H](O)CC(=O)[C@@H]1C/C=C\CCCC(=O)OCC(O)CO` (some centres not stated) [Prostaglandin E2-1-glyceryl ester]: under setting [3], the “scaled lipid accumulation score” value was not above 0.
On the same count and under the same terms, in the case of `CCCCC[C@H](O)/C=C/[C@@H]1[C@@H](C/C=C\CCCC(=O)NCC)[C@@H](O)C[C@H]1O` [Prostaglandin F2.alpha. ethyl amide] it was not above 0.
For the compound `CCCCCCCCCCCCCCOc1ccc(C(=O)O)o1`, the “scaled lipid accumulation score” value under setting [3] is 0.036.
Take `COc1ccc(-c2cnc3c(-c4ccsc4)cnn3c2)cc1` [VEGF Receptor 2 Kinase Inhibitor IV]: under setting [1], the “scaled lipid accumulation score” value is not above 0.
`CC(C)(C)c1ccc(S(=O)(=O)/C=C/C#N)cc1` [listing 1 of 2 here]: the “scaled lipid accumulation score” value under setting [2] was 0.172.
Consider `CC(C)(C)c1ccc(S(=O)(=O)/C=C/C#N)cc1` [listing 2 of 2 here], for which, under setting [2], the “scaled lipid accumulation score” value was 1.12 (active).
Same read-out and setting: next, `Cc1ccc(S(=O)(=O)/C=C/C#N)cc1` [listing 1 of 2 here]: 0.931 (active).
As to `Cc1ccc(S(=O)(=O)C=CC#N)cc1`, the “scaled lipid accumulation score” value is 0.718 under setting [1] and 0.445 under setting [2].
For the compound `Cc1ccc(S(=O)(=O)/C=C/C#N)cc1` [listing 2 of 2 here], the “scaled lipid accumulation score” value under setting [4] is not above -0.001; the “scaled lipid accumulation score” value under setting [5] was not above -0.001; the “scaled lipid accumulation score” value under setting [6] was 0.813; the “scaled lipid accumulation score” value under setting [1] is 0.807; the “scaled lipid accumulation score” value under setting [2] was 0.729 and 0.437; the “scaled lipid accumulation score” value (library stock concentration: 24.1 mM) was 0.648.
As for `CC(C)(C)c1ccc(S(=O)(=O)Nc2ccc(-n3ccnc3)cc2)cc1` [Stem-Cell Factor/c-Kit Inhibitor, ISCK03], the “scaled lipid accumulation score” value under setting [1] is not above 0.
With `Cc1cc2c(C(=O)NCC(C)c3ccccc3)c(O)c(O)cc2c(O)c1-c1c(C)cc2c(C(=O)NCC(C)c3ccccc3)c(O)c(O)cc2c1O` (configuration not stated) [Sabutoclax], the “scaled lipid accumulation score” value reads like this: under setting [1], 0.768; under setting [2], 0.582.
For `COc1cc(CCc2cc(NC(=O)c3ccc(N4CC(C)NC(C)C4)cc3)n[nH]2)cc(OC)c1` (configuration not stated), the “scaled lipid accumulation score” value is, setting by setting: under setting [4], not above -0.016; under setting [5], not above -0.016; under setting [6], 0.369; under setting [1], 0.476; under setting [2], 0.5.
In the case of `CC(Cc1ccccc1)Nc1ncnc2c1ncn2C1OC(CO)C(O)C1O` (stereo not drawn) [R(-)-N6-(2-Phenylisopropyl)adenosine], the “scaled lipid accumulation score” value under setting [2] was not above -0.055.
